The text below walks through data of PubChem BioAssay (NCATS).

Results filed as inconclusive are left out. Where a call stands in place of a potency, no number is given. Active and inactive are the calls of the source. Calls come from the whole dose curve; as a rule, active = well fitted inhibition curve with a large enough effect; inconclusive = small, poorly fitted or top-dose-only effect; inactive = flat fitted curve, though single readings scatter.
Potency is the fitted concentration of half-maximal effect.

The subject of the first experiment is CP215. The experiment is described as follows: qHTS profiling for inhibitors of Plasmodium falciparum proliferation (AID 504749). Note: nearly all actives have a fitted effect of over 60% in size. To be noted: P. falciparum in erythrocytes, SYBR Green DNA, 72 h; series mostly up to 28.7 µM. In short, it runs like this:
(§1)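 Three-day growth assay of blood-stage parasites in erythrocytes (0.3% parasitemia, 2.5% hematocrit) at 37 C, 5% CO2, quantified by SYBR Green DNA staining after overnight detergent lysis.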
A general note: Quantitative high-throughput screening tests each substance at several concentrations.
With `C[C@]12CCC(=O)C(O)=C1CC[C@@H]1[C@H]3CCC(=O)[C@@]3(C)CC[C@@H]12`, the Potency result was “inactive”.
For the compound `CCCCc1ccc(C(=O)O)nc1`, the Potency entry was “inactive”.
Still for that read-out and setting: the result for `CC(=O)OCC1=C(C(=O)O)N2C(=O)[C@@H](N)[C@@H]2SC1` reads “inactive”; that for `NC(=O)CN1CC(O)CC1=O` (configuration not stated), “inactive”.
On the same count and under the same terms, the result for `CCCN1CCC[C@H](c2cccc(O)c2)C1` reads “inactive”; that for `COC(=O)c1cncn1C(C)c1ccccc1` (configuration not stated), “inactive”; that for `O=C(O)C(Cl)Cl`, “inactive”.
As to `CC(=O)[O][Hg][c]1ccccc1`, the Potency was 6.01 µM (active).
Regarding `C=CCN1CC[C@]23CCCCC2[C@H]1Cc1ccc(O)cc13` (some centres not stated), the Potency result is “inactive”.
On to `c1ccc(C2(c3ccccc3)CC2C2=NCCN2)cc1` (configuration not stated), for which the Potency entry is “inactive”.
Same read-out and setting: the result for `Cc1ccc(Cl)c(O)c1` reads “inactive”; that for `CN1C2CCC1CC(OC(=O)c1cc(Cl)cc(Cl)c1)C2` (configuration not stated), “inactive”.
The same measure, in the same setting: the result for `O=[N+]([O-])c1ccc([As](=O)(O)O)cc1` reads 7.57 µM (active).
The same measure, in the same setting: the result for `C1CCC(NC2CCCCC2)CC1` reads “inactive”.
As to `Cc1cc(O)ccc1Cl`, the Potency result was “inactive”.
Still for that read-out and setting: the result for `CCCCCCCCCC(CC)c1ccc(S(=O)(=O)O)cc1` (configuration not stated) reads “inactive”; that for `CC[N+]1(CCOC(=O)C(O)(c2ccccc2)c2ccccc2)CCCCC1`, “inactive”.
The same measure, in the same setting: the result for `O=C(O)COc1ccccc1` reads “inactive”.

The next experiment has as its system CP217. The description is as above. The settings on record: P. falciparum in erythrocytes, SYBR Green DNA, 72 h; series mostly up to 28.7 µM. In short, it runs like this: as §1
Turning to `C[C@]12CCC(=O)C(O)=C1CC[C@@H]1[C@H]3CCC(=O)[C@@]3(C)CC[C@@H]12`, the Potency result was “inactive”.
As to `CC(C)NC(C)Cc1ccc(I)cc1` (configuration not stated), the Potency result was “inactive”.
As to `CCCCc1ccc(C(=O)O)nc1`, the Potency result was “inactive”.
On to `NC(=O)CN1CC(O)CC1=O` (configuration not stated), for which the Potency entry was “inactive”.
Same read-out and setting: the result for `CCCN1CCC[C@H](c2cccc(O)c2)C1` reads “inactive”.
On to `O=C(O)C(Cl)Cl`, for which the Potency entry is “inactive”.
The same measure, in the same setting: the result for `CC(=O)[O][Hg][c]1ccccc1` reads 7.08 µM (active); that for `C=CCN1CC[C@]23CCCCC2[C@H]1Cc1ccc(O)cc13` (some centres not stated), “inactive”; that for `c1ccc(C2(c3ccccc3)CC2C2=NCCN2)cc1` (configuration not stated), “inactive”.
Same read-out and setting: the result for `Cc1ccc(Cl)c(O)c1` reads “inactive”; that for `CN1C2CCC1CC(OC(=O)c1cc(Cl)cc(Cl)c1)C2` (configuration not stated), “inactive”.
Consider `O=[N+]([O-])c1ccc([As](=O)(O)O)cc1`, for which the Potency was 7.94 µM (active).
Same read-out and setting: the result for `C1CCC(NC2CCCCC2)CC1` reads “inactive”; that for `Cc1cc(O)ccc1Cl`, “inactive”.
Still for that read-out and setting: the result for `CCCCCCCCCC(CC)c1ccc(S(=O)(=O)O)cc1` (configuration not stated) reads “inactive”; that for `CC[N+]1(CCOC(=O)C(O)(c2ccccc2)c2ccccc2)CCCCC1`, “inactive”.
Same read-out and setting: the result for `O=C(O)COc1ccccc1` reads “inactive”.

A further experiment deals with CP237. The description is as above. The settings on record: P. falciparum in erythrocytes, SYBR Green DNA, 72 h; series mostly up to 28.7 µM. An outline of the steps:
as §1
In the case of `CCCCCCCCCCCCCCCC[N+](C)(C)C`, the Potency is 7.08 µM (active).
In the case of `C[C@]12CCC(=O)C(O)=C1CC[C@@H]1[C@H]3CCC(=O)[C@@]3(C)CC[C@@H]12`, the Potency entry was “inactive”.
Consider `CCCCc1ccc(C(=O)O)nc1`, for which the Potency entry is “inactive”.
Same read-out and setting: the result for `CC(=O)OCC1=C(C(=O)O)N2C(=O)[C@@H](N)[C@@H]2SC1` reads “inactive”.
Still for that read-out and setting: the result for `NC(=O)CN1CC(O)CC1=O` (configuration not stated) reads “inactive”; that for `O=C(O)C(Cl)Cl`, “inactive”.
Same read-out and setting: the result for `CC(=O)[O][Hg][c]1ccccc1` reads 4.47 µM (active); that for `c1ccc(C2(c3ccccc3)CC2C2=NCCN2)cc1` (configuration not stated), “inactive”; that for `Cc1ccc(Cl)c(O)c1`, “inactive”.
As to `CN1C2CCC1CC(OC(=O)c1cc(Cl)cc(Cl)c1)C2` (configuration not stated), the Potency entry was “inactive”.
The same measure, in the same setting: the result for `O=[N+]([O-])c1ccc([As](=O)(O)O)cc1` reads 7.94 µM (active); that for `COC(C)(C)CCCC(C)C/C=C/C(C)=C/C(=O)OC(C)C` (configuration not stated), 12.6 µM (active).
On the same count and under the same terms, the result for `C1CCC(NC2CCCCC2)CC1` reads “inactive”; that for `Cc1cc(O)ccc1Cl`, “inactive”.
On the same count and under the same terms, the result for `CCCCCCCCCC(CC)c1ccc(S(=O)(=O)O)cc1` (configuration not stated) reads “inactive”.
Regarding `CC[N+]1(CCOC(=O)C(O)(c2ccccc2)c2ccccc2)CCCCC1`, the Potency entry was “inactive”.
On the same count and under the same terms, the result for `O=C(O)COc1ccccc1` reads “inactive”.
